In all, about 33,000 sequences were measured (“E-score (-0.5 to 0.5)”: median about -0.054, highest 2% from about 0.35 on). The list comes from a sample in which the highest values are over-represented; it also holds similar and randomly drawn sequences.
Target: T1, Stb5 (UniProt P38699)
T1 sequence: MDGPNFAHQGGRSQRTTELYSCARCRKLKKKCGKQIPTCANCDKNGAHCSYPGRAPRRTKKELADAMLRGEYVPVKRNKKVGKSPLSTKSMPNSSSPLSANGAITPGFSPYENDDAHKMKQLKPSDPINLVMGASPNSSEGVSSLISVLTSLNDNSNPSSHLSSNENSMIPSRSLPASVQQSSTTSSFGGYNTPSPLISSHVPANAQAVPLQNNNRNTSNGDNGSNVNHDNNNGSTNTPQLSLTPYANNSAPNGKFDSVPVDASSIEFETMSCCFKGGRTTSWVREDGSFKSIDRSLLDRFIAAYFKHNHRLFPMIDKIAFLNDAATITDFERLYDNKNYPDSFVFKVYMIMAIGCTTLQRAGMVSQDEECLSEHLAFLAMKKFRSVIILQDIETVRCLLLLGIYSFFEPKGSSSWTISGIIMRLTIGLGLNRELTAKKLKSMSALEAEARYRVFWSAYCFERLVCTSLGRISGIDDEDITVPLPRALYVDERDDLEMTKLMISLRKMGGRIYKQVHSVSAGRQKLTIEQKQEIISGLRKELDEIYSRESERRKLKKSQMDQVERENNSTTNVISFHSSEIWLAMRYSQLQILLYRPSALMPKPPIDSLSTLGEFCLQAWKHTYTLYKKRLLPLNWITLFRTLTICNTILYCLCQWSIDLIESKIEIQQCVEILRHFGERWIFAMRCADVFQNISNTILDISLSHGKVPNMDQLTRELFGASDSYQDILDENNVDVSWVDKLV
Assay: PBM E-score (8-mer binding enrichment) (E-score (-0.5 to 0.5)); higher = stronger / more preferred TF binding
Details: protein concentration: 200 nM; construct: GST-full length
Description: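 Universal 'all 10-mer' protein binding microarrays (Agilent AMADID 015681) probed with GST-tagged S. cerevisiae TFs (full-length or DBD) made by in vitro transcription/translation (PURExpress), about 100-200 nM. Bound TF was detected with fluorescent anti-GST. Each ungapped 8-mer (which stands for itself and its reverse complement) is scored by the PBM enrichment score (E-score), a modified Wilcoxon-Mann-Whitney statistic from -0.5 to +0.5, computed with the Universal PBM Analysis Suite. Scale: above 0.35 generally sequence-specific binding.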

Sequence | PBM E-score
CAGACCGG | 0.272
AGCGGAAT | 0.228
TCAGTGAA | -0.111
ACCGACCA | 0.332
CCGGCGGC | 0.327
AATGCCCG | 0.362
CTGCTAGA | 0.0321
AAGTGCGA | 0.187
AACTCATC | -0.116
CGCAAAGA | 0.016
CCGCCGCG | 0.363
TGTATGAA | 0.0366
CACGCCTG | -0.158
CGCTGCCC | -0.0156
GATGATAA | 0.0422
CGCCGCTA | 0.412
AGTCCGCG | 0.339
TTCACCAA | -0.0231
ATTAGCTG | -0.119
CGGTGCAC | 0.0634
ACGGTGCC | 0.372
ACTCCGAG | 0.202
CTTGGGCA | -0.0874
AGTCGAAT | -0.199
TCCAGAGA | -0.208

Sequence | PBM E-score
GTCGGACA | 0.385
ACAGTTAC | -0.0633
CGGTGTCC | 0.369
AGCGAGAC | -0.0631
GCCGATGA | 0.357
AACATGGT | -0.217
CGCCTTAA | 0.0389
ATCCGGAC | 0.258
GGGATCTA | 0.0662
ACCAGGCA | -0.187
ATAATGAA | -0.076
ACCCCCTC | -0.265
CTAAGAAC | 0.00444
CGGTTATA | 0.37
CGGAACTC | 0.0793
ACAGTACG | -0.197
AGGGCCTA | 0.0959
CGTGATAA | 0.0332
GACAAAGA | -0.0701
AAATCGCG | -0.0128
TGGACCCA | -0.218
CCGCCGAC | 0.356
CAATGCCG | 0.334
CACGCCCG | 0.0876
AGTGCCGG | 0.407

Sequence | PBM E-score
CGGTGCGA | 0.384
CAGCGGGG | 0.358
CGCGGGAA | 0.272
AGCGGTCC | 0.327
ACCGCTCT | 0.226
AGGAGGGG | -0.302
TCAGCTAA | -0.245
AAAGGCCT | -0.115
AGGCACCA | -0.0686
ACGTACCC | 0.0314
AACCTTGC | -0.0575
CGGACTGA | 0.359
AAGCTCCT | -0.165
AAAACGTC | -0.179
CGCAAGGA | -0.0543
CTCGGCAC | 0.187
CCACATTC | -0.0853
CGGCGACG | 0.194
AGGACCGC | 0.397
AGACACCG | 0.436
GAATTAAC | -0.0887
AACCGCAC | 0.00707
GATCCGGA | 0.227
CGGAGTCA | 0.391
GCTAAGTA | -0.0566

Sequence | PBM E-score
ACGGACAG | 0.00554
CGCCGCCC | 0.352
ATAAGTAC | 0.133
ACACCTGT | 0.0542
TACCGCAA | 0.225
AATTGATG | 0.0383
CAATACCG | 0.332
AAAGCGCG | 0.121
ATGTCCGA | 0.412
AACCGCAA | 0.12
ACGCTACG | -0.187
TGGACTAA | -0.0846
AAATCCCA | -0.156
CACCGCGG | 0.419
CACCGCTC | 0.402
CGGCGATA | 0.463
CCTCCGGA | 0.219
CCGCGGAA | 0.265
GCCGCCAA | 0.24
GGGGTTTA | 0.329
ACGGCAAT | 0.377
AGGCCCTA | -0.0592
CAACATTA | -0.0568
CCATGGGC | -0.0701
ACAGCGGG | 0.332

Sequence | PBM E-score
GTCCGCCA | 0.4
ACCGGTAT | 0.336
CAAGAAGG | -0.193
ATACCAAT | -0.00644
CCACACGC | -0.0412
AACCCCCG | 0.401
CGTTGTCC | -0.0582
CGGACAAC | 0.144
TCACGCGA | -0.0286
GAACTCAC | -0.221
AGGCATCA | -0.202
AAGCCGTC | 0.243
GGTGATCA | 0.0514
CATACTGC | -0.045
ATGCCCGC | 0.366
CCGACAAG | 0.266
CACCGATG | 0.357
CATCCCGG | 0.134
ATTACCTC | 0.0374
AGACCCGA | 0.287
ACGCCATG | -0.293
GATATAGA | -0.162
AGCGGTGA | 0.387
ATACGGGC | 0.103
ACTCCGTG | 0.352

Sequence | PBM E-score
AGGACTGA | -0.184
GATCCCGC | 0.232
AGCGGCGG | 0.401
AGGCGTTG | -0.11
CCGATGAC | 0.301
CGTGTAAC | 0.134
GTCCCATA | -0.0984
GGCCCGAA | 0.149
AATGCGGA | 0.2
ATAGTCAC | -0.0899
TGTATACA | 0.0199
AGACTTGG | -0.17
GCTTTTAC | 0.265
CTGATTAC | -0.0945
GCCGGACA | 0.401
AAACGAGC | -0.209
GATTCTCC | 0.112
CCCGCCCC | 0.361
AGAACTAA | 0.0894
AGGGCCGG | 0.271
ACGCTCCG | 0.174
ACCGATGA | 0.264
AACTAGCC | -0.148
ACGGGGAG | 0.202
AAACGCCA | -0.046

Sequence | PBM E-score
CGGACCGC | 0.298
AACGGACG | 0.224
CCTCCGCG | 0.157
ATACCGCA | 0.325
AAGGCCGG | 0.407
ATATGAAA | -0.119
GTACCAAC | -0.00359
ACCCGGGG | 0.185
CCTTATCC | 0.00435
CCCCGTGC | 0.375
ATCTCTCC | 0.216
CGGCCGCA | 0.235
ATAACCCC | 0.412
GCACCCGA | 0.0572
CGGGCTCA | 0.358
CGCGGTCA | 0.21
AAACCGCT | 0.0494
GCCCAAAC | -0.0152
AGTAGTTG | -0.0997
ACATTAGA | -0.214
AACCTAGC | -0.17
GGCGGACA | 0.357
CCTATAAG | -0.0382
GATGCCGA | 0.332
